33 compounds from ChEMBL document CHEMBL1857833, “Screening and optimization of specific chemical series against human African Trypanosomiasis (HAT)” can be followed below.

Among all 4,400 compounds or so, about 390 (8.9%) showed an effect of 50% or more. This excerpt belongs to a sample that is enriched for strong results.

The test system of this test is Trypanosoma brucei. In words: DNDI: Inhibition of Human African Trypanosomiasis, SBRI 427, in vitro at 2 ug.mL-1. The format is functional.
With `COc1cccc(-c2nc(CN3CCN(c4ccccn4)CC3)co2)c1`, the “% inhibition” value stood at -9%.
Next, `CC(NCc1coc(-c2cccs2)n1)C1CCCCC1` (stereo not drawn): -3%.
In the case of `Cc1ccc(/C(=N/O)NCC2CCCO2)c(Oc2ccc(F)c(F)c2)n1` (stereo not drawn), the “% inhibition” value worked out at 8%.
Next, `Fc1ccccc1-c1nc(CNc2ccccc2)co1`: 13%.
Next, `COc1ccc(Oc2ncccc2/C(=N/O)N2CCC3CCCCC3C2)cc1` (stereo not drawn): -2%; `CC1CCCC(NCc2coc(-c3cccc4ccccc34)n2)C1C` (stereo not drawn): 71%.
Then `Cc1ccc(/C(=N/O)NC2CC(C)CC(C)(C)C2)c(OCc2ccccn2)n1` (stereo not drawn), with 56%; and `CC1CCCN1Cc1coc(-c2cccc3ccccc23)n1` (stereo not drawn), with 39%; and `CCc1ccc(Oc2ncccc2/C(=N/O)NCCOC)cc1`, with 86%.
Regarding `CCOc1ccccc1-c1nc(CN(C)C2CCN(C)CC2)co1`, the “% inhibition” value was -1%.
Next, `O/N=C(\NCc1ccncc1)c1ccc(Oc2c(F)c(F)cc(F)c2F)nc1`: 6%.
For `Cc1ccc(/C(=N/O)NC2CCCCC2)c(Oc2ccc(Cl)cc2)n1`, the “% inhibition” value was 22%.
`Cc1ccc(Oc2ncccc2/C(=N/O)NCC2CC2)c2c1CCC2`: the “% inhibition” value came to 99%.
For `O/N=C(\NCC1CC1)c1cccnc1Oc1ccc(F)cc1`, the “% inhibition” value came out at 97%.
As to `Cc1ccccc1CNCc1coc(-c2ccc(O)cc2)n1`, the “% inhibition” value was 1%.
Then `CN(Cc1coc(-c2ccc(C(F)(F)F)cc2)n1)c1ccccc1`, with 1%; and `CN(Cc1coc(-c2ccc(C(F)(F)F)cc2)n1)CC1OCCO1`, with -7%.
Next, `COc1cccc(Oc2ccc(/C(=N/O)NCC(C)C)cn2)c1`: 19%; `Cc1cc(C)cc(Oc2ccc(/C(=N/O)N3C(C)CCC3C)cn2)c1` (stereo not drawn): 6%; `Cc1ccc(Oc2nc(C)ccc2/C(=N/O)N(C)C2CCCCC2)c(C)c1`: 18%.
Next, `CCOc1ccc(Oc2cc(/C(N)=N/O)ccn2)cc1`: 7%; `COc1ccc(-c2nc(CNC(C)CCCC(C)C)co2)cc1` (stereo not drawn): -10%; `CCCc1nccn1Cc1coc(-c2ccc(Cl)cc2Cl)n1`: 50%.
With `CCOc1ccccc1CNCc1coc(-c2ccc(OC)cc2)n1`, the “% inhibition” value is listed as -13%.
Next, `O/N=C(/c1ccnc(Oc2ccc(Cl)cc2)c1)N1CCCCCC1`: 18%.
As for `CCOc1cccc(-c2nc(CN3CCCCC3)co2)c1`, the “% inhibition” value is on record as -5%.
Then `CSc1ccccc1Oc1ncccc1/C(=N/O)NC1CCCC1`, with 99%; and `Cc1ccc(Oc2nc(C)ccc2/C(=N/O)NC2CC2)cc1`, with 30%.
On to `Cc1ccc(/C(=N/O)NCc2c(F)cccc2F)c(OCc2ccc(C(C)C)cc2)n1`, for which the “% inhibition” value was 16%.
Regarding `Cc1cc(Oc2ccc(/C(=N/O)NCC3CC3)cn2)cc(C(C)C)c1`, the “% inhibition” value is given as 97%.
As to `COc1cc(-c2nc(CNCc3cccnc3)co2)cc(OC)c1OC`, the “% inhibition” value is given as 25%.
Then `Cc1cccc(Oc2nc(C)ccc2/C(N)=N/O)c1`, with -4%; and `COc1ccccc1CN/C(=N\O)c1ccc(C)nc1OCc1cccc(F)c1`, with -8%.

The % inhibition is the change of the read-out against control, counted positive when it falls.
